molecular target: AgAbp1; experiment: SPOT peptide array binding signal intensity (averaged, normalized) (arbitrary units (background-subtracted, floor 0; scale differs between SH3 domains)); higher = stronger binding of the SH3 domain to the peptide
In short: (§1)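 Peptides were synthetic 15-mers on cellulose membranes, with every cysteine replaced by serine. They were incubated overnight at 4°C with GST-SH3 domains from four yeast species at 10 μg/ml in TBS-based blocking buffer. Binding signal, the replicate-averaged normalized and background-subtracted spot intensity, is in arbitrary units that differ between domains.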

Row | Binder | SPOT peptide array binding signal intensity
1 | RPVPPPPPMRTTTEG | 18

molecular target: AgBbc1; experiment: as above
In short: as §1

Row | Binder | SPOT peptide array binding signal intensity
2 | RPVPPPPPMRTTTEG | 814

molecular target: AgBem1-D1; experiment: as above
In short: as §1

Row | Binder | SPOT peptide array binding signal intensity
3 | RPVPPPPPMRTTTEG | 201

molecular target: AgBzz1-D1; experiment: as above
In short: as §1

Row | Binder | SPOT peptide array binding signal intensity
4 | RPVPPPPPMRTTTEG | 156

molecular target: AgBzz1-D2; experiment: as above
In short: as §1

Row | Binder | SPOT peptide array binding signal intensity
5 | RPVPPPPPMRTTTEG | 14.5

molecular target: AgCyk3; experiment: as above
In short: as §1

Row | Binder | SPOT peptide array binding signal intensity
6 | RPVPPPPPMRTTTEG | 14

molecular target: AgFus1; experiment: as above
In short: as §1

Row | Binder | SPOT peptide array binding signal intensity
7 | RPVPPPPPMRTTTEG | 63

molecular target: AgHof1; experiment: as above
In short: as §1

Row | Binder | SPOT peptide array binding signal intensity
8 | RPVPPPPPMRTTTEG | 61.8

molecular target: AgHse1; experiment: as above
In short: as §1

Row | Binder | SPOT peptide array binding signal intensity
9 | RPVPPPPPMRTTTEG | 144

molecular target: AgLsb1; experiment: as above
In short: as §1

Row | Binder | SPOT peptide array binding signal intensity
10 | RPVPPPPPMRTTTEG | 303

molecular target: AgLsb4; experiment: as above
In short: as §1

Row | Binder | SPOT peptide array binding signal intensity
11 | RPVPPPPPMRTTTEG | 1760

molecular target: AgMyo5; experiment: as above
In short: as §1

Row | Binder | SPOT peptide array binding signal intensity
12 | RPVPPPPPMRTTTEG | 41.2

molecular target: AgNbp2; experiment: as above
In short: as §1

Row | Binder | SPOT peptide array binding signal intensity
13 | RPVPPPPPMRTTTEG | 3100

molecular target: AgRvs167; experiment: as above
In short: as §1

Row | Binder | SPOT peptide array binding signal intensity
14 | RPVPPPPPMRTTTEG | 1050

molecular target: AgSho1; experiment: as above
In short: as §1

Row | Binder | SPOT peptide array binding signal intensity
15 | RPVPPPPPMRTTTEG | 136

molecular target: AgSla1-D1-D2; experiment: as above
In short: as §1

Row | Binder | SPOT peptide array binding signal intensity
16 | RPVPPPPPMRTTTEG | 1

molecular target: AgSla1-D3; experiment: as above
In short: as §1

Row | Binder | SPOT peptide array binding signal intensity
17 | RPVPPPPPMRTTTEG | 108

molecular target: CaAbp1-D1; experiment: as above
In short: as §1

Row | Binder | SPOT peptide array binding signal intensity
18 | RPVPPPPPMRTTTEG | 364

molecular target: CaAbp1-D2; experiment: as above
In short: as §1

Row | Binder | SPOT peptide array binding signal intensity
19 | RPVPPPPPMRTTTEG | 60.5

molecular target: CaBbc1; experiment: as above
In short: as §1

Row | Binder | SPOT peptide array binding signal intensity
20 | RPVPPPPPMRTTTEG | 553

molecular target: CaBem1-D1; experiment: as above
In short: as §1

Row | Binder | SPOT peptide array binding signal intensity
21 | RPVPPPPPMRTTTEG | 166

molecular target: CaBzz1-D1; experiment: as above
In short: as §1

Row | Binder | SPOT peptide array binding signal intensity
22 | RPVPPPPPMRTTTEG | 3990

molecular target: CaBzz1-D2; experiment: as above
In short: as §1

Row | Binder | SPOT peptide array binding signal intensity
23 | RPVPPPPPMRTTTEG | 1260

molecular target: CaCyk3; experiment: as above
In short: as §1

Row | Binder | SPOT peptide array binding signal intensity
24 | RPVPPPPPMRTTTEG | 387

molecular target: CaFus1; experiment: as above
In short: as §1

Row | Binder | SPOT peptide array binding signal intensity
25 | RPVPPPPPMRTTTEG | 548

molecular target: CaHof1; experiment: as above
In short: as §1

Row | Binder | SPOT peptide array binding signal intensity
26 | RPVPPPPPMRTTTEG | 40

molecular target: CaHse1; experiment: as above
In short: as §1

Row | Binder | SPOT peptide array binding signal intensity
27 | RPVPPPPPMRTTTEG | 405

molecular target: CaLsb1; experiment: as above
In short: as §1

Row | Binder | SPOT peptide array binding signal intensity
28 | RPVPPPPPMRTTTEG | 1

molecular target: CaLsb4; experiment: as above
In short: as §1

Row | Binder | SPOT peptide array binding signal intensity
29 | RPVPPPPPMRTTTEG | 2480

molecular target: CaMyo5; experiment: as above
In short: as §1

Row | Binder | SPOT peptide array binding signal intensity
30 | RPVPPPPPMRTTTEG | 54

molecular target: CaNbp2; experiment: as above
In short: as §1

Row | Binder | SPOT peptide array binding signal intensity
31 | RPVPPPPPMRTTTEG | 1490

molecular target: CaRvs167; experiment: as above
In short: as §1

Row | Binder | SPOT peptide array binding signal intensity
32 | RPVPPPPPMRTTTEG | 1460

molecular target: CaRvs167-3; experiment: as above
In short: as §1

Row | Binder | SPOT peptide array binding signal intensity
33 | RPVPPPPPMRTTTEG | 0.75

molecular target: CaSho1; experiment: as above
In short: as §1

Row | Binder | SPOT peptide array binding signal intensity
34 | RPVPPPPPMRTTTEG | 650

molecular target: CaSla1-D1-D2; experiment: as above
In short: as §1

Row | Binder | SPOT peptide array binding signal intensity
35 | RPVPPPPPMRTTTEG | 1590

molecular target: CaSla1-D3; experiment: as above
In short: as §1

Row | Binder | SPOT peptide array binding signal intensity
36 | RPVPPPPPMRTTTEG | 928

molecular target: ScAbp1; experiment: as above
In short: as §1

Row | Binder | SPOT peptide array binding signal intensity
37 | RPVPPPPPMRTTTEG | 21

molecular target: ScBbc1; experiment: as above
In short: as §1

Row | Binder | SPOT peptide array binding signal intensity
38 | RPVPPPPPMRTTTEG | 64.8

molecular target: ScBem1-D1; experiment: as above
In short: as §1

Row | Binder | SPOT peptide array binding signal intensity
39 | RPVPPPPPMRTTTEG | ≤ 0

molecular target: ScBzz1-D1; experiment: as above
In short: as §1

Row | Binder | SPOT peptide array binding signal intensity
40 | RPVPPPPPMRTTTEG | 177

molecular target: ScBzz1-D2; experiment: as above
In short: as §1

Row | Binder | SPOT peptide array binding signal intensity
41 | RPVPPPPPMRTTTEG | 14.5

molecular target: ScCyk3; experiment: as above
In short: as §1

Row | Binder | SPOT peptide array binding signal intensity
42 | RPVPPPPPMRTTTEG | 8.5

molecular target: ScFus1; experiment: as above
In short: as §1

Row | Binder | SPOT peptide array binding signal intensity
43 | RPVPPPPPMRTTTEG | 180

molecular target: ScHof1; experiment: as above
In short: as §1

Row | Binder | SPOT peptide array binding signal intensity
44 | RPVPPPPPMRTTTEG | 46.2

molecular target: ScHse1; experiment: as above
In short: as §1

Row | Binder | SPOT peptide array binding signal intensity
45 | RPVPPPPPMRTTTEG | 63

molecular target: ScLsb1; experiment: as above
In short: as §1

Row | Binder | SPOT peptide array binding signal intensity
46 | RPVPPPPPMRTTTEG | 180

molecular target: ScLsb2; experiment: as above
In short: as §1

Row | Binder | SPOT peptide array binding signal intensity
47 | RPVPPPPPMRTTTEG | 434

molecular target: ScLsb3; experiment: as above
In short: as §1

Row | Binder | SPOT peptide array binding signal intensity
48 | RPVPPPPPMRTTTEG | 4080

molecular target: ScLsb4; experiment: as above
In short: as §1

Row | Binder | SPOT peptide array binding signal intensity
49 | RPVPPPPPMRTTTEG | 3130

molecular target: ScMyo3; experiment: as above
In short: as §1

Row | Binder | SPOT peptide array binding signal intensity
50 | RPVPPPPPMRTTTEG | 569

molecular target: ScMyo5; experiment: as above
In short: as §1

Row | Binder | SPOT peptide array binding signal intensity
51 | RPVPPPPPMRTTTEG | 239

molecular target: ScNbp2; experiment: as above
In short: as §1

Row | Binder | SPOT peptide array binding signal intensity
52 | RPVPPPPPMRTTTEG | 4580

molecular target: ScPex13; experiment: as above
In short: as §1

Row | Binder | SPOT peptide array binding signal intensity
53 | RPVPPPPPMRTTTEG | 1500

molecular target: ScRvs167; experiment: as above
In short: as §1

Row | Binder | SPOT peptide array binding signal intensity
54 | RPVPPPPPMRTTTEG | 3300

molecular target: ScSho1; experiment: as above
In short: as §1

Row | Binder | SPOT peptide array binding signal intensity
55 | RPVPPPPPMRTTTEG | 616

molecular target: ScSla1-D1-D2; experiment: as above
In short: as §1

Row | Binder | SPOT peptide array binding signal intensity
56 | RPVPPPPPMRTTTEG | 1870

molecular target: ScSla1-D3; experiment: as above
In short: as §1

Row | Binder | SPOT peptide array binding signal intensity
57 | RPVPPPPPMRTTTEG | 222

molecular target: SpAbp1-D1; experiment: as above
In short: as §1

Row | Binder | SPOT peptide array binding signal intensity
58 | RPVPPPPPMRTTTEG | 95.5

molecular target: SpBbc1; experiment: as above
In short: as §1

Row | Binder | SPOT peptide array binding signal intensity
59 | RPVPPPPPMRTTTEG | 40.5

molecular target: SpBzz1-D1; experiment: as above
In short: as §1

Row | Binder | SPOT peptide array binding signal intensity
60 | RPVPPPPPMRTTTEG | 1370

molecular target: SpBzz1-D2; experiment: as above
In short: as §1

Row | Binder | SPOT peptide array binding signal intensity
61 | RPVPPPPPMRTTTEG | 88

molecular target: SpCyk3; experiment: as above
In short: as §1

Row | Binder | SPOT peptide array binding signal intensity
62 | RPVPPPPPMRTTTEG | 112

molecular target: SpHof1; experiment: as above
In short: as §1

Row | Binder | SPOT peptide array binding signal intensity
63 | RPVPPPPPMRTTTEG | 111

molecular target: SpHof1-2; experiment: as above
In short: as §1

Row | Binder | SPOT peptide array binding signal intensity
64 | RPVPPPPPMRTTTEG | 110

molecular target: SpHof1-3; experiment: as above
In short: as §1

Row | Binder | SPOT peptide array binding signal intensity
65 | RPVPPPPPMRTTTEG | 966

molecular target: SpHse1; experiment: as above
In short: as §1

Row | Binder | SPOT peptide array binding signal intensity
66 | RPVPPPPPMRTTTEG | 147

molecular target: SpLsb1; experiment: as above
In short: as §1

Row | Binder | SPOT peptide array binding signal intensity
67 | RPVPPPPPMRTTTEG | 161

molecular target: SpLsb4; experiment: as above
In short: as §1

Row | Binder | SPOT peptide array binding signal intensity
68 | RPVPPPPPMRTTTEG | 4570

molecular target: SpMyo1; experiment: as above
In short: as §1

Row | Binder | SPOT peptide array binding signal intensity
69 | RPVPPPPPMRTTTEG | 333

molecular target: SpNbp2; experiment: as above
In short: as §1

Row | Binder | SPOT peptide array binding signal intensity
70 | RPVPPPPPMRTTTEG | 191

molecular target: SpPex13; experiment: as above
In short: as §1

Row | Binder | SPOT peptide array binding signal intensity
71 | RPVPPPPPMRTTTEG | 150

molecular target: SpRvs167; experiment: as above
In short: as §1

Row | Binder | SPOT peptide array binding signal intensity
72 | RPVPPPPPMRTTTEG | 2150

molecular target: SpSla1-D1-D2; experiment: as above
In short: as §1

Row | Binder | SPOT peptide array binding signal intensity
73 | RPVPPPPPMRTTTEG | 86

molecular target: SpSla1-D3; experiment: as above
In short: as §1

Row | Binder | SPOT peptide array binding signal intensity
74 | RPVPPPPPMRTTTEG | 33.5
